Drawing on PubChem BioAssay (NCATS), this text covers Potency for 40 molecules.

Inconclusive results are not listed. Active and inactive are the calls of the source. Calls follow the shape of the dose curve; as a rule, active = well fitted inhibition curve with a large enough effect; inconclusive = small, poorly fitted or top-dose-only effect; inactive = no such curve, though single readings can be large or run the other way. Starred links: 1 amine or outer side, 2 acyl side, 3 side chain; linkers in the order of their positions; H or OH if unused. Positions of bridges follow the written chain, without caps; N, C: chain ends. Non-standard residues stand in square brackets, D forms with d. Residues, ends and D or L forms follow the SMILES beside them. Chains are numbered I, II in the order given. ξ: configuration not given here. *: point of attachment. Actinocin(9to1) = Cc1c2oc3c(C)ccc(C(=O)[*:1])c3nc-2c(C(=O)[*:2])c(N)c1=O; Octanoyl(6-Me) = CCC(C)CCCCC(=O)*; ξThr(3R) = C[C@@H](O)C(N)C(=O)O; NMeV = CN[CH](C(=O)O)C(C)C; dDab = NCC[C@@H](N)C(=O)O; Dab = NCC[C@H](N)C(=O)O; Cbz = O=C(OCc1ccccc1)*; Sar = CNCC(=O)O
Potency is read from the fitted curve at half-maximal effect.

The nature of this assay: qHTS Screen of the MIPE 4.0 Collection Against Ewings Sarcoma (TC71) (AID 1259253). Also: nearly all actives have a fitted effect of over 40% in size. The following applies: TC71 Ewing sarcoma viability, CellTiter-Glo, 48 h; series mostly up to 45.8 µM. From the text: There is a large unmet medical need for treatments for Ewing sarcoma, a pediatric sarcoma. We sought to identify compounds that inhibited Ewing sarcoma cells in vitro with the goal to then test promising drugs in two drug combinations in vitro to look for synergistic drug combinations. Promising combinations would then proceed to additional validation, including in vivo testing.
Using the NCATS developed oncology compound library called the Mechanism of Interrogation Plate (MIPE), four Ewing sarcoma cell lines were evaluated (TC32, TC71, RDES, EW8). Compounds, in a 12-point titration series, were incubated with cells for 48 hours and the read out was cell viability (CellTiter-Glo from Promega). These initial experiments were used to select appropriate concentrations of each single agent for subsequent two-drug matrix combinations such that the concentrations in the matrices would span both activity and non-activity.
Cells, in the log phase of growth, were seeded in 5 uL of RPMI plus 5% FBS, […] L-glutamine, 100 U/ml penicillin and 100 ug/ml streptomycin into 1536-well solid-bottom white tissue culture treated Greiner Bio One Plates (789173-F) using a MultiDrop Combi (Thermofisher Scientific) dispenser and a small sterile cassette. One column was media alone to be used as a :"no cells" control. The plates were then covered with sterilized stainless steel gasketed lids from Kalypsys. After allowing cells to attach for 4 hours, 23 nL of test compound or control (negative control DMSO and positive control 9.2 uM Bortezomib-final) were added from a 1536-well polypropylene compound source plate to each well using a 1536 head pin tool from Kalypsys. Cells were then incubated for 48 hours at 37C, 95% relative humidity and 5% CO2. After 48 hours, plates were removed from the incubator and 3 uL of CellTiter-Glo (Promega) was added using an Aurora Flying Reagent Dispenser Bioraptor. Plates were incubated at room temperature for 10 minutes prior to reading the luminescence on the Viewlux (PerkinElmer). The relative luciferase units are used to calculate the percent activity using the activity of DMSO in the cells and no cells columns for normalization of no inhibition and full inhibition respectively.
For `O=C(C=CC=Cc1ccc2c(c1)OCO2)N1CCCCC1`, the Potency entry was “inactive”.

For the molecule `O=C(Nc1ccc(Oc2ccnc3[nH]ccc23)c(F)c1)c1cccn(-c2ccc(F)cc2)c1=O`, the Potency entry was “inactive”.

Regarding `COc1cc2c(cc1O)CCC1C2CC[C@@]2(C)C1CC[C@@H]2O` (stereo not given in full), the Potency is 2640 nM (active).

Take `CC(=O)OCC(=O)[C@@]12N=C(C)O[C@H]1C[C@H]1[C@@H]3CCC4=CC(=O)C=C[C@]4(C)[C@@H]3[C@@H](O)C[C@@]12C`: the Potency result was “inactive”.

In the case of `O=C(C=CC#Cc1cccc(NS(=O)(=O)c2ccccc2)c1)NO`, the Potency was 1320 nM (active).

With `Nc1cccc2c1C(=O)N(C1CCC(=O)NC1=O)C2=O` (stereo not given), the Potency result is “inactive”.

For `C[C@H](NC(=O)C(C#N)=Cc1cccc(Br)n1)c1ccccc1`, the Potency was 20900 nM (active).

Turning to `Cc1c2oc3c(C)ccc(C(=O)NC4C(=O)NC(C(C)C)C(=O)N5CCCC5C(=O)N(C)CC(=O)N(C)C(C(C)C)C(=O)OC4C)c3nc-2c(C(=O)NC2C(=O)NC(C(C)C)C(=O)N3CCCC3C(=O)N(C)CC(=O)N(C)C(C(C)C)C(=O)OC2C)c(N)c1=O` (stereo not given) (I: TVP[Sar][NMeV] / II: TVP[Sar][NMeV]; ester I:1-I:C, II:1-II:C; linker I:N-II:N via Actinocin(9to1); configuration not given here), the Potency entry is “inactive”.

Turning to `C=Cc1c(C)c2cc3nc(cc4[nH]c(cc5nc(cc1[nH]2)C(C)=C5CCC(=O)O)c(CCC(=O)OC)c4C)[C@@]1(C)C3=CC=C(C(=O)OC)[C@H]1C(=O)OC`, the Potency was 83.3 nM (active).

For the molecule `CCOC(=O)C=C[C@H](C[C@@H]1CCNC1=O)NC(=O)[C@@H](CC(=O)[C@@H](NC(=O)c1cc(C)on1)C(C)C)Cc1ccc(F)cc1`, the Potency result was “inactive”.

Turning to `CCN(CC)CCNC(=O)c1c(C)[nH]c(C=C2C(=O)Nc3ccc(F)cc32)c1C`, the Potency was 13600 nM (active).

Turning to `COc1cccc2c1C(=O)c1c(O)c3c(c(O)c1C2=O)C[C@@](O)(C(=O)CO)C[C@@H]3O[C@H]1C[C@H](N)[C@H](OC2CCCCO2)[C@H](C)O1` (stereo not given in full), the Potency was 662 nM (active).

Turning to `COC(=O)C=CC(=O)OC`, the Potency was 18700 nM (active).

Regarding `COc1cc([C@@H]2c3cc4c(cc3[C@@H](O[C@@H]3O[C@@H]5CO[C@@H](c6cccs6)O[C@@H]5[C@H](O)[C@@H]3O)[C@H]3COC(=O)[C@H]23)OCO4)cc(OC)c1O`, the Potency is 148 nM (active).

Regarding `CC(C(C)N1CC(=O)NC(=O)C1)N1CC(=O)NC(=O)C1` (stereo not given), the Potency is 590 nM (active).

`O=C(Nc1cc2cc[nH]c2cn1)c1ccccc1`: the Potency was 13200 nM (active).

Regarding `CC(C)(N)c1ccc(-c2nc3ccccc3nc2-c2ccccc2)cc1`, the Potency is 26400 nM (active).

In the case of `O=C1NC(O)CCN1[C@@H]1O[C@H](CO)[C@H](O)[C@H]1O` (stereo not given in full), the Potency entry was “inactive”.

Consider `CNC(=O)c1cccc(-c2ccc3c(N4CCOC[C@H]4C)nc(N4CCOC[C@H]4C)nc3n2)c1`, for which the Potency is 66.2 nM (active).

`O=C(O)C(=O)Nc1cccc(C2=NN=N[N]2)c1`: the Potency result was “inactive”.

In the case of `CC1(C)CC(O)CC(C)(C)N1[O]`, the Potency entry was “inactive”.

As to `CC(C=CC1=C(C)CCCC1(C)C)=CC=CC(C)=CC(=O)Nc1ccc(O)cc1`, the Potency was 5400 nM (active).

As to `CN(CC(=O)N(Cc1ccc(C2CCCCC2)cc1)c1ccc(C(=O)O)c(O)c1)S(=O)(=O)c1c(F)c(F)c(F)c(F)c1F`, the Potency was 8330 nM (active).

As to `O=C1NCCc2[nH]c(-c3ccncc3)cc21`, the Potency is 2640 nM (active).

Take `CCOc1cc2ncc(C#N)c(Nc3ccc(OCc4ccccn4)c(Cl)c3)c2cc1NC(=O)C=CCN(C)C`: the Potency is 2350 nM (active).

Take `CC(C)C[C@@H](C=O)NC(=O)[C@H](CC(C)C)NC(=O)[C@H](CC(C)C)NC(=O)OCc1ccccc1` (Cbz-Leu-Leu-Leu-aldehyde): the Potency was 590 nM (active).

With `N#Cc1c(NC(=O)c2cccc3ccccc23)sc2c1CCCC2`, the Potency is 526 nM (active).

Take `CCC(C)CCCCC(=O)N[C@@H](CCN)C(=O)NC(C(=O)N[C@H](CCN)C(=O)N[C@@H]1CCNC(=O)C([C@@H](C)O)NC(=O)[C@@H](CCN)NC(=O)[C@@H](CCN)NC(=O)[C@@H](CC(C)C)NC(=O)[C@H](Cc2ccccc2)NC(=O)[C@H](CCN)NC1=O)[C@@H](C)O` (stereo partly drawn) ({Octanoyl(6-Me)}-[Dab][ξThr(3R)][dDab][dDab][Dab]F[dL][dDab][dDab][ξThr(3R)]; lactam 4-C): the Potency result was “inactive”.

For `Cc1cn([C@@H]2O[C@H](CO)[C@@H](O)[C@H]2F)c(=O)[nH]c1=O`, the Potency result was “inactive”.

With `CON=C(C(=O)N[C@@H]1C(=O)N2C(C(=O)O)=C(Cn3ccc(=N)n3CCO)CS[C@H]12)c1csc(N)n1`, the Potency result was “inactive”.

Take `O=C(Nc1nnc(-c2ccco2)o1)c1cc(-c2ccccc2)nc2ccccc12`: the Potency is 16600 nM (active).

Regarding `Cc1onc(-c2ccccc2)c1C(=O)N[C@@H]1C(=O)N2[C@@H](C(=O)O)C(C)(C)S[C@@H]12`, the Potency entry is “inactive”.

Take `CCOC(=O)[C@@H](N)Cc1ccc(-c2cc(O[C@H](c3ccc(Cl)cc3-n3ccc(C)n3)C(F)(F)F)nc(N)n2)cc1`: the Potency was 23500 nM (active).

Take `COc1ccc(C[C@@H](C)[C@@H](C)Cc2ccc(OC)c(OC)c2)cc1OC`: the Potency was 1180 nM (active).

In the case of `C#CCC(Cc1cnc2nc(N)nc(N)c2n1)c1ccc(C(=O)N[C@@H](CCC(=O)O)C(=O)O)cc1` (stereo not given in full), the Potency is 37.2 nM (active).

On to `CCCNS(=O)(=O)Nc1ncnc(OCCOc2ncc(Br)cn2)c1-c1ccc(Br)cc1`, for which the Potency entry is “inactive”.

As to `CC(=O)O[C@H]1C[C@@H]2CC[C@H]3[C@H]4C[C@H]([N+]5(C)CCCCC5)[C@@H](OC(C)=O)[C@@]4(C)CC[C@@H]3[C@@]2(C)C[C@H]1N1CCCCC1`, the Potency is 7430 nM (active).

Consider `Oc1ccc(-c2ccc(-c3cc(Nc4cccc(CNC5CC5)c4)n[nH]3)cc2)c(O)c1`, for which the Potency is 1870 nM (active).

Consider `COc1cc(C(=O)NC2CCN(C)CC2)ccc1Nc1ncc2c(n1)N(C1CCCC1)CCC(=O)N2C(C)C`, for which the Potency is 2090 nM (active).

For the molecule `C=C1C(=CC=C2CCC[C@]3(C)[C@@H]([C@H](C)CCCC(C)(C)O)CC[C@@H]23)C[C@@H](O)C[C@@H]1O`, the Potency is 2960 nM (active).
